Here are results for 94 molecules from PubChem BioAssay AID2732 (Emory University Molecular Libraries Screening Center, 2010).

Each structure is given as a SMILES string. Values joined by “and” are separate entries in the source; they are usually repeats but may differ in a detail not shown here. Equal values may be shown once. Out of some 220,000 compounds screened, about 8,200 (3.7%) were called active.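 Rule for the calls: active = compounds that reduced the stress-induced luciferase reporter signal by more than about 70% of percent inhibition (limit read from the data); inactive = the rest.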 The entries come from a sample that favours actives as a whole. Some structures have more than one record in an assay (separate samples or runs), and their calls can disagree.

This assay in a line: inhibitors of CHOP promoter induction, primary screen, cell-based, unfolded protein response, luciferase reporter (AID 2732).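 Note: 0% = tunicamycin plus vehicle and 100% = wells without tunicamycin.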 Conditions: CHO-K1 CHOP-promoter luciferase, tunicamycin-induced, 15-18 h; at 10 µM; stronger effect = higher value. For orientation: In a reporter assay the amount or activity of a reporter protein is the signal.
As for `COc1ccc2c(c1)C(=C(C#N)C#N)C(=O)N2CCc1ccccc1`, the inhibition is -16.5% (inactive). For `Cc1ccc(S(=O)(=O)N(C)CC(=O)OCC(=O)Nc2ccccc2)cc1`, the inhibition was -0.65% (inactive).

Take `CSc1ccc(S(=O)(=O)NC2CCCCC2)cc1`: the inhibition was 1.25% (inactive).

For `CCn1c(SCC(=O)Nc2nc3ccc(OC)cc3s2)nnc1-c1ccoc1C`, the inhibition is 14.3% (inactive). For `CCOC(=O)C(=O)C1C(=O)Nc2ccccc21` (centres undefined), the inhibition was 17.5% (inactive). On to `O=S(=O)(Nc1ccc(Cl)cn1)c1cnc(Cl)c(Br)c1`, for which the inhibition is 9.6% (inactive). Next, `COc1ccc(-c2nc(CS(=O)CC(=O)N3CCc4ccccc4C3)c(C)o2)cc1` (centres undefined): 86.5% (active); `Cn1c(=O)c(=O)n(C)c2cc(S(=O)(=O)NCCN3CCN(c4ccccc4F)CC3)ccc21`: 10.2% (inactive); `CCCN(CCC)CC(O)COc1ccccc1C(=O)Nc1ccccc1` (centres undefined): 16.4% (inactive).

On to `CC(NC(=O)C(C)(C)C)C(c1cccs1)N1CCN(Cc2ccccc2)CC1` (centres undefined), for which the inhibition is -20.7% (inactive). Take `COC(=O)[C@H](CC(C)C)NC(=O)N1CCCCC1C` (some centres undefined): the inhibition was 16.1% (inactive).

Turning to `CC(C)(C)c1ccc(Oc2ccc(N)cc2)cc1`, the inhibition is 107% (active). In the case of `CCOC(=O)c1cnc(COc2ccccc2Cl)[nH]c1=O`, the inhibition was -0.7% (inactive). As for `Cc1cc(=O)[nH]c2nnnn12`, the inhibition was 8.36% (inactive). Regarding `Cc1noc(C)c1COc1ccc2ccc(=O)oc2c1`, the inhibition was 2.13% (inactive). In the case of `Cc1ccc(C2=Nc3c(ccc4ccccc34)C(c3ccncc3)=NN2)cc1`, the inhibition was 64.5% (inactive).

With `Cn1nc(C(F)(F)F)cc1-c1ccc(/C=C(\C#N)C(=O)c2cccc(C(F)(F)F)c2)s1`, the inhibition was -6.02% (inactive). With `Cc1c(C(=O)N/N=C/c2ccccc2)[nH]c2c([N+](=O)[O-])cccc12`, the inhibition is 20% (inactive). Next, `O=C(CS(=O)(=O)c1ccc(C(F)(F)F)cn1)NNC(=O)c1ccccc1`: 3.02% (inactive); `Cc1ccc(NC(=O)CN(C)Cc2ccc(F)cc2)c([N+](=O)[O-])c1`: 71.6% (active); `O=C(COc1ccc(Cl)cc1)N1CCN(S(=O)(=O)c2ccc(Cl)cc2)CC1`: 42.3% (inactive). Regarding `Cn1nc(C(C)(C)C)c(NC(=O)c2sccc2Cl)c1C(C)(C)C`, the inhibition is 3.22% (inactive).

For the molecule `CC(C)=NN1C(=O)c2ccccc2NC1(C)C`, the inhibition was 2.15% (inactive). Take `CCCCCCCCn1c2c(c(=N)c3c1CCC3)CCCC2`: the inhibition is 75.5% (active). Consider `Cn1c(=NC(=O)c2ccc3c(c2)OCCO3)sc2cc(S(C)(=O)=O)ccc21`, for which the inhibition was 91.9% (active). Under `Nc1ccccc1C(=O)NC1CCCCNC1=O` (centres undefined) stands 13.6% (inactive); under `CC(C)(CCl)C(=O)Nc1ccc(Sc2ccc(F)cc2)cc1`, 68% (inactive). As to `CCCCCC(O)c1cccc(OCc2ccc3ccccc3n2)c1` (centres undefined), the inhibition was 88.4% (active) and -8.07% (inactive).

Regarding `N#Cc1ccc(C(=O)Nc2cccc3cccnc23)c(F)c1`, the inhibition was -2.37% (inactive).

As to `CCOC(=O)c1[nH]c2c(c1C)C(=O)CC(c1ccc(N(C)C)cc1)C2` (centres undefined), the inhibition is 9.42% (inactive). Regarding `CC1(C)CCSC(/C=C/c2ccccc2)=N1`, the inhibition was -147% (inactive).

As to `Cc1ccc(C)c(SCc2nc3sc(C(=O)O)c(C)c3c(=O)[nH]2)c1`, the inhibition was 5.2% (inactive). On to `Cc1cc(N2CCOCC2)nc2ccc(NC(=S)N3CCN(Cc4ccccc4)CC3)cc12`, for which the inhibition was 80.6% (active). Next, `O=C(Nc1nnc(SCc2c(Cl)cccc2Cl)s1)c1cccc([N+](=O)[O-])c1`: 30.6% (inactive); `COc1cc(/C=N\NC(=O)CNC(=O)c2cccc([N+](=O)[O-])c2)ccc1O`: 8.27% (inactive); `COc1cc(/C=N/NC(=O)c2ccccc2)ccc1OS(=O)(=O)c1ccccc1`: -6.49% (inactive). As to `COC(=O)c1ccc(COc2ccc(/C=N/NC(=O)C(=O)Nc3ccc(OC)cc3)cc2OC)o1`, the inhibition is 17.4% (inactive). `Cn1cccc1/C=C1\SC(=S)N(NC(=O)c2ccc(Cl)cc2)C1=O`: the inhibition was 20.4% (inactive). Regarding `CCOC(=O)N1CCN(CC(=O)Nc2cc(C)nn2-c2nc3ccccc3s2)CC1`, the inhibition was -20.6% (inactive).

In the case of `COc1ccc(CCN2C(=O)CC(N3CCC(C(N)=O)CC3)C2=O)cc1OC` (centres undefined), the inhibition was -9.45% (inactive). Under `Cc1ccc(Nc2ccc(C(N)=O)cc2[N+](=O)[O-])cc1` stands 21.8% (inactive). With `O=C(NC1CC1)C1=C[C@H](c2c[nH]c3ccccc23)C[C@H](OCc2ccc(CO)cc2)O1`, the inhibition was 0.14% (inactive). Consider `CCCn1c(C)cc(/C=C(\C#N)C(=O)OCC(=O)Nc2cc(OC)c(OC)c(OC)c2)c1C`, for which the inhibition is 9.36% (inactive). With `O=[N+]([O-])c1cccc(Nc2c3ccccc3nc3ccccc23)c1`, the inhibition was 47.9% (inactive). Next, `O=C(Nc1ccc(Cl)cc1)OCc1cc(-c2ccccc2)on1`: 89.7% (active); `Cc1ccccc1N1CCN(Cc2nc(Cc3ccccc3F)no2)CC1`: -7.61% (inactive). As to `Cc1ccc(-n2c(SCC(=O)Nc3ccc4c(c3)OCO4)nnc2-c2ccoc2C)cc1`, the inhibition is 79.8% (active).

In the case of `CCC1(C)Cc2c(sc3nc(SC)[nH]c(=O)c23)CO1` (centres undefined), the inhibition is 10% (inactive). With `CCCOc1ccc(-c2nc(N)n[nH]2)cc1`, the inhibition is 20.8% (inactive).

Take `COC(=O)c1cccc(NS(C)(=O)=O)c1`: the inhibition is 27.4% (inactive). As to `O=C(O)c1ccc(NC(=O)c2cccs2)cc1`, the inhibition is 28.8% (inactive). For the molecule `Oc1ccc(N=Cc2c(O)ccc3ccccc23)cc1`, the inhibition is 40.5% (inactive).

`Cn1c2ccccc2c2cc(/C=C(\NC(=O)c3ccccc3)C(=O)NCC(=O)O)ccc21`: the inhibition was -15.8% (inactive). For the molecule `CCCc1c(C(=O)Nc2ccc(F)cc2)cnn1-c1ccccc1`, the inhibition was 14.9% (inactive).

`O=C(NCC1CCCO1)c1cc(-c2ccccc2)nc2ccccc12` (centres undefined): the inhibition was 1.14% (inactive). Turning to `S=c1[nH]nc(-c2ccccc2)n1/N=C/c1c[nH]c2ccccc12`, the inhibition is 30.5% (inactive). In the case of `Cc1ccccc1NC(=O)NCc1ccco1`, the inhibition is -12.4% (inactive).

Turning to `CCCc1nc(N2CCN(C)CC2)c2sc(=S)n(-c3ccccc3)c2n1`, the inhibition was 74.7% (active).

As for `CC(C)(C)C(=O)Cn1c(NCCO)nc2ccccc21`, the inhibition was 9.85% (inactive). With `Nc1c(Cl)cc(S(N)(=O)=O)cc1S(N)(=O)=O`, the inhibition was 4.35% (inactive). With `CCOc1ccc(Cn2c(SCCCCC#N)nc3c2c(=O)n(C)c(=O)n3C)cc1OCC`, the inhibition was 17.3% (inactive). With `CC1(C)CC(CNCCC(c2ccc(F)cc2)c2ccco2)CCO1` (centres undefined), the inhibition is 10.6% (inactive).

As to `COc1ccc(C2c3ccc(O)cc3Oc3ncn(CCCO)c(=N)c32)cc1OC` (centres undefined), the inhibition is 11.6% (inactive). As to `O=C(CSc1nnc(Nc2ccccc2)s1)Nc1cccnc1Cl`, the inhibition was -4.1% (inactive).

On to `CCn1c(=O)c([N+](=O)[O-])c(NCc2ccc3c(c2)OCO3)c2ccccc21`, for which the inhibition was 22.4% (inactive).

As to `CCN(CC)CCC(c1ccc2c(c1)OCO2)c1c(OC)cc(OC)c2c(-c3ccccc3)cc(=O)oc12` (centres undefined), the inhibition is -37.9% (inactive). Under `Nc1nnn(CC(=O)N/N=C/c2ccccc2)n1` stands 9.73% (inactive); under `Cc1cccc(-n2c(C)cc(/C=N\NC(=O)c3cccs3)c2C)c1`, 13.8% (inactive). With `O=S(=O)(NCCc1csc(-c2ccccc2)n1)c1cccnc1`, the inhibition is 10.5% (inactive).

For `COc1ccc(C(=O)CN2C(=O)NC(C)(c3ccc(C)cc3)C2=O)cc1OC` (centres undefined), the inhibition is 15.7% (inactive). `CCCCCCn1c(CN2CCCC(C)C2)nc2c1c(=O)n(C)c(=O)n2C` (centres undefined): the inhibition is 97.9% (active). On to `O=C(NCc1ccccc1)c1ccc(S(=O)(=O)Nc2cccc(C(F)(F)F)c2)cc1`, for which the inhibition is 26.6% (inactive).

With `Cc1ccc(C(=O)Nc2nc(N)n(-c3ccccc3)n2)cc1`, the inhibition is 12.8% (inactive). Take `COC(OC)c1ccnc(SCc2ccccc2Cl)n1`: the inhibition was 15.3% (inactive). For the molecule `O=C1C2C3C=CC(C3)C2C(=O)N1c1ccc(S(=O)(=O)Nc2nccs2)cc1` (centres undefined), the inhibition was 15.9% (inactive).

For the molecule `CN(C)S(=O)(=O)c1ccc(Cl)c(NC(=O)COC(=O)CC(NC(N)=O)c2ccc(Cl)cc2)c1` (centres undefined), the inhibition is -8.1% (inactive). Take `COc1ccc(NC(=O)CCN2C(=O)/C(=C/c3ccc4c(c3)OCO4)SC2=S)cc1`: the inhibition is -8.39% (inactive). Next, `Cc1cccc(N2CCN(C(=O)c3ccccc3NC(=O)C3CCCCC3C(=O)O)CC2)c1` (centres undefined): 13.9% (inactive); `CN1C(=O)/C(=C/c2ccc(C(=O)NC3CCCC3)cc2)Oc2ccccc21`: 101% (active); `CN(C)c1cc(-c2ccc(F)cc2)oc(=O)c1Cl`: 12.7% (inactive). `COc1ccc(N=C(C)c2sc3ccccc3c2O)cc1`: the inhibition is 1.74% (inactive). Turning to `Cc1nc(N)sc1N=Nc1c(C)n(C)n(-c2ccccc2)c1=O`, the inhibition is 4.59% (inactive). `N/C(=N\S(=O)(=O)c1ccc(Cl)cc1)N1CCOCC1`: the inhibition was 13.5% (inactive). With `CCOC(=O)NNC(=O)c1ccc(Cl)cc1`, the inhibition was -19.9% (inactive).

With `COc1ccc(NS(=O)(=O)c2ccc(Oc3c(C#N)cccc3C#N)cc2)cc1`, the inhibition is 54.8% (inactive). For `FC(F)(F)c1cccc(-c2nc(COc3ccc(Cl)cc3Cl)no2)c1`, the inhibition was -14.1% (inactive). Next, `COCCNC(=O)CCCn1c(=O)c2ccccc2n(Cc2cccc([N+](=O)[O-])c2)c1=O`: -6.2% (inactive); `CC(C)C(=O)N1CCN(c2nc(-c3ccccc3)c3c(c2C#N)CC(C)(C)OC3)CC1`: 26.8% (inactive); `Cc1cc(C)cc(N(CC(=O)N2CC=C(c3ccccc3)CC2)S(=O)(=O)c2c(C)noc2C)c1`: 70% (active). Take `Cc1ccc(S(=O)(=O)/N=C(/Nc2ccc3[nH]c(=O)[nH]c3c2)c2ccccc2)cc1`: the inhibition is -16.7% (inactive). Consider `CCOC(=O)C1=C(CN2CCc3ccccc32)NC(=O)NC1c1ccc(Cl)cc1` (centres undefined), for which the inhibition is 85.1% (active).

For `CCOc1cc2[nH]c(=S)n(Cc3ccc(C(=O)NCCOC)cc3)c(=O)c2cc1OCC`, the inhibition is 9.91% (inactive). Regarding `Cc1ccccc1-c1nnn(CC(=O)c2ccc(S(=O)(=O)N3CCCC3)cc2)n1`, the inhibition is 76% (active). Take `O=C(c1cccc2ccccc12)N1CCN(c2ccccc2F)CC1`: the inhibition is 91.4% (active).

By inhibition is commonly meant the relative decrease from the control value, in per cent.
